STK33 kin inh: blocks human STK33 kinase activity; Q9BYT3; ADP-Glo luminescence, MBP substrate; inhibition, % at 12.5 µM; 0.44% of 27,000 active; in the data active means inhibition above about 20%; inconclusive means no clear call, values can overlap the other calls
Target sequence (Q9BYT3 whole entry, looked up): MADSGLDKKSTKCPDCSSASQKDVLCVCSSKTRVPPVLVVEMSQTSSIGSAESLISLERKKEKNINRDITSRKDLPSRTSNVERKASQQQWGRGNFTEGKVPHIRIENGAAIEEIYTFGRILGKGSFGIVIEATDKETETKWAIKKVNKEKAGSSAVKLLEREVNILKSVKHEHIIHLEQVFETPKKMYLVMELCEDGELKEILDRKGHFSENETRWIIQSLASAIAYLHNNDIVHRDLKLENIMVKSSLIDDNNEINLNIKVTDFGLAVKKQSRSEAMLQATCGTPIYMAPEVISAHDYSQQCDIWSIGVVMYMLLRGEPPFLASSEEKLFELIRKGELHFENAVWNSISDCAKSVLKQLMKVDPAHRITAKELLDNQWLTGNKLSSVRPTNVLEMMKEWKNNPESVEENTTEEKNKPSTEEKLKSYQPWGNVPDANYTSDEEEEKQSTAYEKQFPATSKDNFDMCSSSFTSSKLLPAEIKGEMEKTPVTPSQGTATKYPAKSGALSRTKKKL
NOMO-1 viab: STK33 inhibitor candidate reducing NOMO-1 cell viability; 7.5% of 37,000 active; NOMO-1 AML viability, CellTiter-Glo luminescence, 72 h; inhibition, % (test concentration not listed); AID 2330; in the data active means inhibition above about 80%; inconclusive means no clear call, values can overlap the other calls
PD-1 reverse act: reversal of PD-1 mediated T-cell inhibition; primary human CD4 T cells, PD-L1 beads, CellTiter-Glo 96 h; activation, % (test concentration not listed); 29,000 tested, under 10 active; AID 2316; call rule not given here;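 further: 0% = median vehicle wells and 100% = positive control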
An asterisk follows results filed as active; ? = inconclusive; nt = not tested or not shown. Many of the other results were omitted from the sample, so hits are more common in it than they were.

SMILES	STK33 kin inh	NOMO-1 viab	PD-1 reverse act
CC1(C)C(C(=O)Nc2ccccc2C(F)(F)F)C1(C)C	-1	8	-1
C/C(CC(c1ccccc1)c1c(O)c2ccccc2oc1=O)=N/O (stereo not given)	nt	-8	2
CCOC(=O)CN1C(=O)CC(C[C@@H](O)C2C[C@@H](C)C[C@H](C)C2=O)CC1=O (stereo not given in full)	-2	-10	3
C[C@@H]1O[C@@H](O[C@H]2[C@H](O)[C@@H](O)[C@H](O[C@@H]3C=C4CC[C@@H]5C(CC[C@]6(C)[C@@H](c7ccc(=O)oc7)CC[C@]56O)[C@@]4(C)CC3)O[C@@H]2CO)[C@H](O)[C@H](O)[C@H]1O (stereo not given in full)	-2	124*	-34
COc1cc2c(cc1O)C1Cc3ccc(OC)c(O)c3CN1CC2 (stereo not given)	0	117*	-13
COc1ccc2c(c1O)-c1c3c(cc4c1C(C2)N(C)CC4)OCO3 (stereo not given)	1	nt	nt
CC12C/C(=C\c3ccccc3)C(=O)C[C@@H]1CCC1C2CCC2(C)C1CC[C@]2(C)O (stereo not given in full)	nt	2	-1
COC[C@H]1OC(=O)c2coc3c2[C@@]1(C)C1=C(C3=O)C2CCC(=O)[C@@]2(C)C[C@H]1OC(C)=O (stereo not given in full)	5	?	-14
CC[C@]12C=CCN3CC[C@@]4(c5ccc(OC)cc5N(C)[C@H]4[C@@](O)(C(=O)OC)[C@@H]1OC(C)=O)[C@@H]32	0	19	-1
O=C(NC(=O)c1c(F)cccc1F)Nc1cc(Cl)c(OC(F)(F)C(F)C(F)(F)F)cc1Cl (stereo not given)	1	18	nt
OC(Cc1ccncc1)C(Cl)(Cl)Cl (stereo not given)	1	-5	-1
C[C@H]1O[C@@H](O[C@H]2[C@@H](O)C[C@H](O[C@H]3[C@@H](O)C[C@H](O[C@H]4CC[C@@]5(C)[C@H](CC[C@@H]6[C@@H]5CC[C@]5(C)[C@@H](C7=CC(=O)OC7)CC[C@]65O)C4)O[C@@H]3C)O[C@@H]2C)C[C@H](O)[C@@H]1O	-8	124*	-34
CCc1nc2ccccc2c(=O)n1-c1ccc(OC)cc1	2	6	2
COc1ccc(C[C@H]2NC[C@H](O)[C@H]2OC(C)=O)cc1	0	120*	nt
CCc1cccc(CC)c1N(COC)C(=O)CCl	0	50	nt
CCCCOC(=O)c1ccccc1C(=O)OCc1ccccc1	1	7	nt
NC(N)=NC(N)=Nc1ccc(Cl)cc1	nt	6	-1
O=C(Nc1ccc2c(C(F)(F)F)cc(=O)oc2c1)c1cc(Cl)cc(Cl)c1	nt	122*	1
COC(=O)[C@@]1(O)C[C@@H]2O[C@@]1(C)n1c3ccccc3c3c4c(c5c6ccccc6n2c5c31)C(=O)NC4	108*	124*	6
C/C1=C/C(=O)O[C@@H]2C[C@@H](CC[C@H](C)/C=C\CC1)O[C@@](O)([C@@H]1CSC(=O)N1)C2	-2	114*	nt
CCOC(=O)C1=NN(c2ccc(C)cc2)C2c3cccc4cccc(c34)C12 (stereo not given)	nt	22	0
C[C@H]1CN([C@@H](C)CO)C(=O)CCCn2cc(nn2)CO[C@H]1CN(C)C(=O)Oc1ccc2ccccc2c1	0	nt	nt
Cc1ccc(OC(=O)N(C)C[C@@H]2OCc3cnnn3CCCC(=O)N([C@H](C)CO)C[C@H]2C)cc1	2	nt	nt
O=C(O)c1nn(Cc2ccc(Cl)c(Cl)c2)c2ccccc12	1	2	nt
CCNC(=O)[C@H]1O[C@@H](n2cnc3c(N)ncnc32)C(O)[C@H]1O (stereo not given in full)	3	1	8
SMILES	STK33 kin inh	NOMO-1 viab	PD-1 reverse act
C[C@H]1OC(O[C@H]2[C@@H](O)CC(O[C@H]3[C@@H](O)C[C@H](O[C@H]4CC[C@]5(C)C6CC[C@]7(C)[C@@H](C8=CC(=O)OC8)[C@@H](O)C[C@]7(O)[C@@H]6CC[C@@H]5C4)O[C@@H]3C)O[C@@H]2C)C[C@H](O)C1O (stereo not given in full)	-2	107*	nt
COc1ccc([C@H]2Oc3c(I)c(OC)cc(OC)c3C[C@@H]2O)cc1OC	7	22	nt
CO[C@H]1[C@H](O)[C@@H](O[C@H]2CC[C@]3(C=O)C4CC[C@]5(C)[C@@H](C6=CC(=O)OC6)CC[C@]5(O)C4CC[C@@H]3C2)O[C@@H](C)[C@@H]1O (stereo not given in full)	2	112*	nt
COc1cc2c(cc1O)[C@@H]1Cc3ccc(OC)c(O)c3CN1CC2	4	108*	nt
C=C1[C@@H](C)[C@H]2[C@H](Cc3ccccc3)NC(=O)[C@]23[C@H](OC(C)=O)C=C[C@](C)(O)C(=O)[C@@H](C)C/C=C/[C@H]3[C@@H]1O	-12	114*	nt
COc1ccc(CC2c3cc(OC)c(OC)cc3CCN2C)cc1OC (stereo not given)	-1	7	2
N#C/C(=C\c1ccc(O)cc1)C(=O)O	27*	5	nt
CO[C@H]1[C@H](O)[C@H](O[C@H]2CC[C@]3(C)C4CC[C@]5(C)[C@H](C6=CC(=O)OC6)CC[C@]5(O)C4CC[C@@H]3C2)O[C@@H](C)[C@@H]1O (stereo not given in full)	-1	123*	-35
OC1CCCCC1N1CCC(c2ccccc2)CC1 (stereo not given)	2	-1	nt
COc1cccc(CNCCc2c[nH]c3ccccc23)c1O	0	16	nt
O=c1cccc2n1C[C@H]1CNCC2C1	4	6	nt
OC[C@H]1O[C@@H](Oc2c[nH]c3ccc(Br)c(Cl)c23)[C@H](O)[C@@H](O)[C@H]1O	3	42	-1
CCCCSP(=O)(SCCCC)SCCCC	-2	-12	nt
CO[C@H]1C[C@H](OC2CCC3(C)C4CCC5(C)C(C6=CC(=O)OC6)CC(OC(C)=O)C5(O)C4CC[C@H]3C2)O[C@@H](C)[C@@H]1O (stereo not given in full)	-2	109*	-16
COC1=CC(=O)OC(/C=C/c2ccccc2)C1 (stereo not given)	2	-14	-3
CC(C)c1cc2c(cc1O)[C@@]1(C)CCCC(C)(C)[C@@H]1CC2O (stereo not given in full)	-4	94*	-1
CCOCN(C(=O)CCl)c1c(C)cccc1CC	1	109*	nt
O=C(O)CP(=S)(c1ccccc1)c1ccccc1	nt	-14	-1
CC1(C)CCC[C@]2(C)c3cc(O)c(O)cc3C(=O)CC12 (stereo not given in full)	0	nt	nt

Bioassay records deposited in PubChem BioAssay by Broad Institute.
